Source: PubChem BioAssay AID686971 (National Center for Advancing Translational Sciences (NCATS), 2013)
In all, about 360,000 compounds went through this assay and about 7,500 (2.1%) were called active. Not shown: some 8% with an inconclusive outcome. Calls follow the shape of the dose curve; as a rule, active = well fitted cell-killing curve with a large enough effect; inconclusive = small, poorly fitted or top-dose-only effect, or effect the other way, or another doubt; inactive = no such curve, though single readings can be large or run the other way. The list comes from a sample in which actives are over-represented; it also holds similar structures and randomly drawn compounds.

Assay: qHTS for induction of synthetic lethality in tumor cells producing 2HG: qHTS for the HT-1080-IDH1KD cell line;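 as to activity, negative = toxicity: 0% = DMSO wells and -100% = cell-free medium wells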
Conditions: HT-1080 IDH1 knockdown viability, ATP luminescence, 48 h; series mostly up to 46.1 µM; activity, negative = toxicity: at the top concentration
Summary of the method: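 Using the IDH1-knockdown HT-1080 line run in the same batch and compound series as the NT line, viability after 48 h at 37 °C was determined by CellTiter-Glo luminescence and expressed as % activity.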
Potency is read from the fitted curve at half-maximal effect.

| SMILES | activity, negative = toxicity | Potency |
| --- | --- | --- |
| COc1ccc(C(O)C(O)(C(=O)OC(C)C)c2ccc(C)cc2)cc1 (configuration not stated) | -1.24% (inactive) | – |
| Cc1ccc2[nH]c(C(=O)O)c(NC(=O)c3ccccc3[N+](=O)[O-])c2c1 | 9.67% (inactive) | – |
| C[C@@H](NC(=O)OC(C)(C)C)c1nnc(S(=O)(=O)Cc2ccccc2)o1 | – | 18.4 µM (active) |
| Cc1c(/C=N\NC(=O)c2cc3ccccc3o2)c2ccccc2n1C | – | 18.4 µM (active) |
| COC(=O)[C@@]1(Cc2ccc(F)cc2)[C@H]2c3cc(C(=O)N(C)C)n(CCc4c[nH]c5ccc(OC)cc45)c3C[C@H]2CN1C(=O)c1ccccc1 | 6.89% (inactive) | – |
| CCCCCNC(=O)C1C(=O)Nc2ccccc2C(=O)N1C(C)(C)C (configuration not stated) | 10.7% (inactive) | – |
| COc1ccccc1NC(=O)C1CCCN1S(=O)(=O)c1ccc(Cl)cc1 (configuration not stated) | -1.61% (inactive) | – |
| O=C(COc1ccc(Br)cc1)OCC(=O)c1ccc[nH]1 | -0.3% (inactive) | – |
| CCOC(=O)C1CCCN(C(=O)c2cc(-c3cccs3)oc2C)CC1 (configuration not stated) | -12.7% (inactive) | – |
| O=C(O)c1ccc(NC(=O)c2cn(-c3ccccc3)nc2-c2ccc(Cl)cc2)cc1 | – | 20.6 µM (active) |
| CC1(c2cccc(N)c2)OCCO1 | -10.9% (inactive) | – |
| COc1ccc(CNC(=O)CCn2cccc2)cc1 | 18% (inactive) | – |
| NC1=CC(=O)C(=O)c2cccnc21 | – | 11.6 µM (active) |
| CCc1oc(-c2ccc(OC)cc2)c(C(=O)OCCCCCO)c1C(C)OCCO (configuration not stated) | -13.9% (inactive) | – |
| COc1cc(C=O)ccc1Oc1nnnn1-c1ccccc1 | 0.603% (inactive) | – |
| CC1CCCCN1S(=O)(=O)c1ccc(C(=O)Nc2nnc(-c3cccs3)o2)cc1 (configuration not stated) | – | 8.2 µM (active) |
| Cc1ccc(C(=O)OCC(=O)NC2CCCCCCC2)cc1C | 14.4% (inactive) | – |
| O=C(CCCN1CCc2[nH]c3ccc(F)cc3c2C1)c1ccc(F)cc1 | – | 20.6 µM (active) |
| Cc1ccc(S(=O)(=O)N2CCC(=O)N([C@H](COCc3ccccc3)C(C)C)CC2)cc1 | -0.0342% (inactive) | – |
| Cc1ccc(-c2ccc(CN3C(C(C)C)C(=O)N(Cc4cn(CCC5OCCCO5)nn4)CCS3(=O)=O)cc2)cc1 (configuration not stated) | -7.51% (inactive) | – |
| CC(=O)c1cccc(NC(=S)N2CCCC2)c1 | 11.1% (inactive) | – |
| CN(NC(=O)c1ccccc1F)c1nc(C(F)(F)F)nc2ccccc12 | – | 0.206 µM (active) |
| COC(=O)[C@]12CCCCC=C1N(Cc1ccco1)C(=O)[C@H](CC(=O)NCC1CCCCC1)C2 | 5.64% (inactive) | – |
| COc1ccc(NC(=O)C(=O)NCC(=O)Nc2cccc(C(F)(F)F)c2)cc1 | 3.95% (inactive) | – |
| Cc1ccc(C)c(OCC(=O)NNC(=O)C2CCC2)c1 | 7.65% (inactive) | – |

| SMILES | activity, negative = toxicity | Potency |
| --- | --- | --- |
| O=C(c1snnc1-c1ccccc1)N1CCOCC1 | 13.4% (inactive) | – |
| CC(=O)NN=C(C)c1ccc(NC(=O)C2CC2)cc1 | -0.362% (inactive) | – |
| O=C1NC[C@@H](CCCCN2CCN(CCc3ccc(O)cc3)C(=O)C2=O)N(CC2CCCCC2)C1=O | 3.65% (inactive) | – |
| Cc1ccc(-n2ncc3c2CCCC3NC(=O)c2cnccn2)cc1C (configuration not stated) | -13.4% (inactive) | – |
| CCCCCCN1C[C@@H](O)[C@H](n2cc(COC(=O)c3ccccc3)nn2)C[C@@H]1c1ccc(Cl)cc1 | -0.87% (inactive) | – |
| CC(C)Oc1cc(F)ccc1-c1cc(C(=O)Nc2ccc(F)cc2)[nH]n1 | 23.9% (inactive) | – |
| COc1cc(C)c(CN2CCN(C(=O)CCC(=O)c3ccc(C)s3)CC2)cc1OC | -6.68% (inactive) | – |
| CSCCC(C(=O)NC(C)(C)C)n1c(-c2ccccc2)nc2ccccc21 (configuration not stated) | 1.83% (inactive) | – |
| CC(=O)NCC(=O)NC1CCCc2c1cnn2-c1ccccc1F (configuration not stated) | 4.51% (inactive) | – |
| CN(C)CCOc1ccc(Cl)cc1C(C)(C)C | -2.96% (inactive) | – |
| COC(=O)c1cc(NC(=O)Cc2ccccc2[N+](=O)[O-])ccc1Cl | 0.649% (inactive) | – |
| C[C@H]1CN([C@@H](C)CO)C(=O)CCCn2nncc2CO[C@@H]1CN(C)S(=O)(=O)c1cccc(C#N)c1 | 4.1% (inactive) | – |
| O=[N+]([O-])c1ccccc1/C=C/CN1CCCC(CO)C1 (configuration not stated) | -11.4% (inactive) | – |
| CCCn1c(N)c(C(=O)CSc2nnc(Cc3cccs3)n2C2CC2)c(=O)[nH]c1=O | 8.77% (inactive) | – |
| CCc1nc2c(OCCc3cccc(OC)c3)cccn2c1N(C)C(=O)c1ccc(C)cc1 | -11.3% (inactive) | – |
| CC(C)(C)c1cc(C(=O)NN)n(Cc2ccc(Cl)cc2Cl)n1 | – | 14.6 µM (active) |
| N=c1c2c(-c3ccccc3)c(-c3ccccc3)n(Cc3ccccc3)c2ncn1CCCO | – | 5.62 µM (active) |
| CCOC(=O)C1=C(c2ccc(OC)cc2)C(=O)c2ccccc2C1=O | – | 7.31 µM (active) |
| CCOC(=O)C1CCCN(C(=O)c2ccc(N(C)C)cc2)CC1 (configuration not stated) | 18.3% (inactive) | – |
| Cc1ccccc1N1C(=O)C2ON(c3ccccc3)C(c3ccncc3)C2C1=O (configuration not stated) | 4.69% (inactive) | – |
| O=C(CCC(=O)N/N=C/c1ccc(Br)o1)N/N=C/c1ccc(Br)o1 | 7.46% (inactive) | – |
| c1ccc(-c2nnc(N3CCOCC3)c3ccccc23)cc1 | 2.08% (inactive) | – |
| CN(/N=C/c1ccccc1)C(=S)c1ccccc1 | -5.97% (inactive) | – |
| COC(=O)C(Cc1c[nH]c2ccccc12)NC(=O)CCNC(=O)c1ccco1 (configuration not stated) | 1.68% (inactive) | – |
| NC(=O)CSc1nnc(-c2cccc(S(=O)(=O)N3CCOCC3)c2)o1 | -2.93% (inactive) | – |

| SMILES | activity, negative = toxicity | Potency |
| --- | --- | --- |
| CCNC(=O)C1(C)CCCN(C(=O)c2c(C)noc2C)C1 (configuration not stated) | 2.57% (inactive) | – |
| COc1ccccc1NC(=O)C1=C(C)Nc2nc3ccccc3n2C1c1cccs1 (configuration not stated) | – | 5.17 µM (active) |
| Cc1ccc(-c2nc3ccccn3c2Nc2ccc(F)cc2)o1 | -9.63% (inactive) | – |
| CC1=CC(C)(C)NC(=S)N1c1ccccc1 | – | 11.2 µM (active) |
| COc1cccc(C(O)c2nc(-c3ccc(C)c(C)c3)cs2)c1 (configuration not stated) | -24.1% (inactive) | – |
| O=C(CC[C@H]1O[C@@H](n2ccc(=O)[nH]c2=O)[C@H](O)[C@@H]1O)N[C@H](Cc1ccccc1)C(=O)NCCCN1CCCC1=O | -0.192% (inactive) | – |
| CC(C)NC(=O)C1(C)CCCCCN1C(=O)c1ccc(-c2ccccc2)cc1 (configuration not stated) | 11.9% (inactive) | – |
| O=C(NC(Cc1c[nH]c2ccccc12)C(=O)N/N=C/c1ccc(Br)cc1)c1cccs1 (configuration not stated) | – | 32.6 µM (active) |
| C[C@H]1Cn2cnc(C(=O)N[C@@H](Cc3c[nH]c4ccccc34)C(=O)OC(C)(C)C)c2C(=O)N1 | 12.4% (inactive) | – |
| S=C(NCCCc1ccccc1)Nc1ccc(Br)cc1 | – | 16.4 µM (active) |
| O=C(CCC(=O)Nc1ccccc1)N/N=C/c1ccccc1F | 12.4% (inactive) | – |
| CCOC(=O)[C@]12CCC=C1N(CCC1=CCCCC1)C(=O)[C@H](CC(=O)NCc1ccc(C)o1)C2 | -10.4% (inactive) | – |
| CCOc1ccc(NC(=O)c2ccccc2NS(C)(=O)=O)cc1 | 2.92% (inactive) | – |
| CC1(C(=O)NCc2ccccc2)CSCC(=O)N1CCCn1ccnc1 (configuration not stated) | 2.24% (inactive) | – |
| COc1cc(CCN=Cc2ccccc2O)c([N+](=O)[O-])cc1OC | 20.8% (inactive) | – |
| Cc1cc2oc(=O)cc(CN(C)Cc3ccccc3)c2cc1Cl | 2.28% (inactive) | – |
| CC(OC(=O)c1cccc(S(=O)(=O)N2CCOCC2)c1)C(=O)NCC1CCCCC1 (configuration not stated) | 7.1% (inactive) | – |
| O=C(CSc1ncn[nH]1)Nc1ccc(Br)cc1Br | -18% (inactive) | – |
| COc1ccc(-c2cc3c(c4c2ccn4C)C2CCC3C2)cn1 (configuration not stated) | -0.197% (inactive) | – |
| O=C1OCCC1=COCCCCOC=C1CCOC1=O | 3.53% (inactive) | – |
| CCOC(=O)[C@]12CCCC=C1N(CCC1=CCCCC1)C(=O)[C@H](CC(=O)N1CCSCC1)C2 | -6.14% (inactive) | – |
| CCOc1ccc(CCN2C(=O)C(=O)N([C@@H](Cc3ccc(O)cc3)CN3CCC[C@H]3CN3C(=O)C(=O)NC[C@@H]3CC(C)C)C[C@@H]2Cc2ccccc2)cc1 | 0.229% (inactive) | – |
| CC1=C(C(=O)N2CCOCC2)CC(CC(=O)NCCCN(C)C)C(=O)N1Cc1ccc(C(C)(C)C)cc1 (configuration not stated) | 20.4% (inactive) | – |
| CCCSc1nc(NCc2ccco2)c2c3c(sc2n1)COC(C)(CC)C3 (configuration not stated) | 14.4% (inactive) | – |
| Cc1nc(N2CCOCC2)c2c(C)c(C(=O)Nc3ccc(C(F)(F)F)cc3)sc2n1 | – | 20.6 µM (active) |

| SMILES | activity, negative = toxicity | Potency |
| --- | --- | --- |
| C[N+](C)(C)CCNC(=O)c1c[nH]c2ccccc12 | 7.44% (inactive) | – |
| O=C1NC[C@H](CCCCN2C[C@H](Cc3ccc(O)cc3)N(CCc3ccccc3)C(=O)C2=O)N(CCc2ccccc2)C1=O | 4.14% (inactive) | – |
| COc1ccccc1NC1=NC(c2ccc(Cl)cc2)N=C(N)N1 (configuration not stated) | – | 5.62 µM (active) |
| COc1ccc(CNC(=O)CCN2C(=O)c3ccccc3C2=O)cc1 | 17.2% (inactive) | – |
| Cc1csc(=O)n1CCC(=O)OCC(=O)Nc1ccc(N2CCOCC2)cc1 | 0.321% (inactive) | – |
| CCN1C(=O)[C@H]2[C@@H](c3ccc(C(F)(F)F)cc3)N[C@]3(CCCN(Cc4ccc(Br)cc4)C3=O)[C@H]2C1=O | -12.4% (inactive) | – |
| O=C(NC(Nc1nc2ccc([N+](=O)[O-])cc2s1)(C(F)(F)F)C(F)(F)F)c1ccccc1 | – | 5.17 µM (active) |
| O=C(CCc1ccccc1)NNc1ccc(F)cc1 | – | 2.31 µM (active) |
| Cc1ccc(Cl)cc1NC(=S)N(CCN(C)C)Cc1cccs1 | -9.19% (inactive) | – |
| CCC(C)N(C(=O)CSc1nnnn1-c1ccccc1OC)C1CCS(=O)(=O)C1 (configuration not stated) | 2.01% (inactive) | – |
| C[C@H]1CN([C@@H](C)CO)C(=O)CCCn2cc(nn2)CO[C@@H]1CN(C)C(=O)Nc1ccccc1 | 1% (inactive) | – |
| CCOc1ccc(NS(=O)(=O)c2ccc(C(=O)NCC3CCCO3)cc2)cc1 (configuration not stated) | 3.49% (inactive) | – |
| CCN(CC)C(=O)N(CC)Cc1ccccc1 | 2.96% (inactive) | – |
| COC(=O)Cc1ccc(OC2(C)CCN(Cc3ccc4c(c3)OCCO4)C2)cc1 (configuration not stated) | 0% (inactive) | – |
| Cc1cc(C)nc(S/C=C/C(=O)c2ccccc2)n1 | – | 3.66 µM (active) |
| O=C(NC(c1ccc(-c2ccccc2)cc1)c1cnccn1)C1CCN(CCOc2ccc(Cl)cc2Cl)CC1 (configuration not stated) | – | 14.6 µM (active) |
| Cc1onc(-c2c(Cl)cccc2Cl)c1C(=O)NNC(=O)c1c(-c2c(Cl)cccc2Cl)noc1C | -11% (inactive) | – |
| O=C(Cc1c(O)c2ccccc2[nH]c1=O)NCc1ccccc1 | 1.12% (inactive) | – |
| COc1ccc(N)cc1NC(=O)CN1CCOCC1 | 1.47% (inactive) | – |
| CCC(C)Sc1nc2c(c(=O)[nH]c(=O)n2C)n1CC(O)COc1cccc2ccccc12 (configuration not stated) | -5.75% (inactive) | – |
| COc1ccc(-c2[nH]ncc2CN(C)Cc2c(C)n[nH]c2C)c(OC)c1 | -2.08% (inactive) | – |
| O=C(c1ccccc1)N1CCN(c2cc(-c3ccccc3)nc3cc(-c4cccc(Cl)c4)nn23)CC1 | 8.08% (inactive) | – |
